This passage reports activity change results from PubChem BioAssay AID720553 (National Center for Advancing Translational Sciences (NCATS), 2013).

The structures appear in SMILES notation. Among all 340,000 compounds or so, about 3,300 (0.97%) were called active. This is one part of a sample in which actives are shown more often than they occur.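 How the source made its calls: active means maximum activity change below -70%; inconclusive means maximum activity change from -70% to -50%; inactive means maximum activity change above -50%.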
On the % scale 0 is the no-effect control and ±100 the full control effect.

The experiment deals with Potassium voltage-gated channel subfamily H member 2, brain isoform KCNH2 3.1 (human). Kind of experiment: qHTS for Inhibitors of KCHN2 3.1: Mutant qHTS. The following applies: U2OS KCNH2 3.1, thallium flux FluxOr; stronger effect = lower value. The gist of the method: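 Channel expression came from 3.1 mutant virus (1.77 x 10^8 /mL) applied to suspended U2OS cells for 4 h. Flux was tracked with FluxOr dye plus Red40 quencher, and kinetic rate constants normalized to controls.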
(In general: Quantitative high-throughput screening tests each substance at several concentrations.)
Take `O=C(C[C@H]1C[C@@H]2c3cc(NC(=O)C4CCC4)ccc3O[C@@H]2[C@H](CO)O1)NC1CCCCC1`: the activity change was -25.5% (inactive). On to `O=C(O)c1ccccc1Cc1ccc(F)c2ccccc12`, for which the activity change is 1.01% (inactive). Turning to `O=C(Nc1nonc1-c1ccc(Cl)cc1)c1ccco1`, the activity change is -7.1% (inactive).

Turning to `COc1cccc(NC(=O)N(C)C[C@@H]2Oc3ncc(Br)cc3C(=O)N([C@@H](C)CO)C[C@H]2C)c1`, the activity change is -4.03% (inactive).

`Cc1nn(-c2ncccn2)c2c1C(=O)CC(C)(C)C2Br` (configuration not stated): the activity change was -151% (active). Then `Cc1ccc(NC(=O)CSc2nnc(-c3cnccn3)n2Cc2ccco2)cc1C`, with 3.68% (inactive); and `CC1=C(C(=O)N(C)C)CC(CC(=O)NCCN2CCOCC2)C(=O)N1Cc1ccccc1` (configuration not stated), with -16.9% (inactive); and `C[C@@H]1CN([C@H](C)CO)S(=O)(=O)c2ccc(C#CC3CCCCC3)cc2O[C@H]1CN(C)C(=O)Cc1ccncc1`, with -2.79% (inactive). With `CCOC(=O)CC1C(=O)NCCN1C(=O)COc1ccc(Br)cc1C` (configuration not stated), the activity change is 3.78% (inactive). Then `CCC(C)NC(=O)c1ccc(N2CCC3(CC2)OCCO3)c([N+](=O)[O-])c1` (configuration not stated), with 15.4% (inactive); and `COc1ccc(-c2[nH]nc3c2C(c2ccncc2)C(C#N)=C(N)O3)cc1` (configuration not stated), with 4.99% (inactive); and `COc1ccc(C(CCNCc2ccccc2F)c2ccc(F)cc2)cc1` (configuration not stated), with -100% (active). Consider `Cc1ccc(-c2ccc(CN3C(C(C)C)C(=O)N(Cc4cn(CCC5OCCO5)nn4)CCS3(=O)=O)cc2)cc1` (configuration not stated), for which the activity change was 0.464% (inactive). Next, `O=C(CSc1nc2[nH]ncc2c(=O)n1-c1ccccc1)N1CCCc2ccccc21`: -184% (active).

With `COc1ccc(CSc2nc(N3CCOCC3)c3c(c2C#N)CC(C)(C)OC3)cc1`, the activity change is -85.2% (active). For `CC(Sc1nnc(CNC(=O)c2ccccc2F)n1C)C(=O)Nc1nccs1` (configuration not stated), the activity change is -211% (active). Then `O=C(CCN1C(=O)c2ccccc2C1=O)Nc1cccc(F)c1`, with 3.35% (inactive).

With `O=C(Nc1ccccc1N1CCN(C(=O)c2ccccc2)CC1)c1ccco1`, the activity change was -10.9% (inactive). `COC(=O)N(C)C[C@@H]1OCc2cnnn2CCCC(=O)N([C@@H](C)CO)C[C@@H]1C`: the activity change was 5.22% (inactive). `O=C(NCc1ccccc1)C1CNCC(C(=O)NCc2ccccc2)C1` (configuration not stated): the activity change was -3.07% (inactive). Then `OCC1OC(n2cnc3c(N4CCCC4)ncnc32)C(O)C1O` (configuration not stated), with 3.35% (inactive). Then `CC(C)(C)n1nnnc1C(c1ccc(Cl)cc1)N1CCSCC1` (configuration not stated), with -3.03% (inactive).

With `Cc1nc2nc[nH]n2c(=O)c1C/C=C/c1ccccc1`, the activity change was -5.87% (inactive). Then `Cc1cccc2sc(N(CCCN(C)C)C(=O)CCS(=O)(=O)c3ccccc3)nc12`, with -7.9% (inactive); and `COc1cc(C=NC2CCCCC2)ccc1O`, with -7.89% (inactive); and `COCCN(C(=O)COC(=O)Cc1cccc(OC)c1)c1c(N)n(Cc2ccccc2)c(=O)[nH]c1=O`, with 8.15% (inactive). Consider `Cc1ccc(Nc2nc(N)nc(CN3CCN(Cc4ccccc4)CC3)n2)cc1Cl`, for which the activity change was -99.4% (active). For the compound `S=C(NN=Cc1ccccn1)Nc1ccccn1`, the activity change was -6.69% (inactive). On to `Cc1ccc2[nH]c(=O)c(CN(CC3COCCO3)C(=O)Nc3ccccc3C)cc2c1` (configuration not stated), for which the activity change was -106% (active). Regarding `Cc1nc(N2CCC(C)CC2)c2c(C)c(C(=O)Nc3cc(F)ccc3C)sc2n1`, the activity change is -5.3% (inactive). In the case of `COc1ccc(-c2nn(-c3ccccc3)cc2CN2CCCO2)c(F)c1`, the activity change is 4.37% (inactive).

As to `Cc1noc(C)c1NC(=O)N(C)C[C@@H]1Oc2cc(Br)ccc2S(=O)(=O)N([C@@H](C)CO)C[C@H]1C`, the activity change is -17.2% (inactive). Then `CC[C@]1(C(=O)OC)[C@H]2C(=O)N(Cc3ccccc3)C(=O)[C@H]2[C@H]2CN=C(SCc3ccc(Cl)cc3)N21`, with -98.8% (active); and `COc1ccc(OC)c(NC(=O)C2CCCN2S(=O)(=O)c2ccc3c(c2)CC(C)N3C(C)=O)c1` (configuration not stated), with 12.8% (inactive). With `O=C(CCN1CCN(C/C=C/c2ccccc2)CC1)Nc1cccc(F)c1`, the activity change is -109% (active).

As for `Cc1cc(=O)oc2cc(NC(=O)C(C)Oc3ccccc3)ccc12` (configuration not stated), the activity change was 16.9% (inactive).

In the case of `COc1ccc(S(=O)(=O)N(C)C[C@H]2OCc3cnnn3CCCC(=O)N([C@H](C)CO)C[C@H]2C)cc1`, the activity change is 11.2% (inactive). Take `Cc1cc(C)c2c(=O)n3c(nc2c1)C(CC(C)C)NC(=O)c1cc2ccccc2cc1-3` (configuration not stated): the activity change is -30.6% (inactive). In the case of `CCCCC(c1nnnn1CS(=O)(=O)c1ccc(C)cc1)N1CCC(C(N)=O)CC1` (configuration not stated), the activity change is 5.52% (inactive).

As for `COc1ccccc1NC(=O)C1=C(C)Nc2ncnn2C1c1ccc(C)o1` (configuration not stated), the activity change was 0.24% (inactive). Turning to `CCOC(=O)N1CCN(Cc2nc3cc(NC(C)=O)ccc3n2C)CC1`, the activity change was 8.13% (inactive). Turning to `O=S(=O)(c1cccc(C(F)(F)F)c1)N1c2ccccc2-n2cccc2C1c1cccnc1` (configuration not stated), the activity change was -17.4% (inactive). Then `O=C(CSc1ncn[nH]1)Nc1nc2c(F)c(F)c(F)cc2s1`, with -9.38% (inactive); and `CC(C)N(Cc1nc(-c2ccc3c(c2)OCO3)no1)CC1CCC(=O)N1` (configuration not stated), with -93.2% (active); and `O=C(COC(=O)c1cccc(Cl)c1)Nc1ccc2[nH]c(=O)[nH]c2c1`, with -16.7% (inactive). Turning to `NS(=O)(=O)c1ccc(-c2ccc(/C=C3\SC(=O)NC3=O)o2)cc1`, the activity change is 14.4% (inactive).

As for `Cc1cc(Br)ccc1NC(=O)c1sc2ncn(CC(=O)N3CCN(c4ccccn4)CC3)c(=O)c2c1C`, the activity change is -4.47% (inactive).

For `CCCCCCC(O)(CCN1CCCCC1)c1ccccc1` (configuration not stated), the activity change was -21.6% (inactive). As to `CCCNC(=O)C1CC(=O)N(c2ccc(OCc3ccccc3)cc2)C1` (configuration not stated), the activity change was -2.11% (inactive). Take `O=C(NCC(F)(F)F)c1ccc(S(=O)(=O)NCCc2ccc3c(c2)OCCO3)cc1`: the activity change is -2.33% (inactive).

For `CCOC(=O)c1cccc(NS(=O)(=O)c2c(C(=O)N3CCCCCC3)c(C)n(C)c2C)c1`, the activity change was 0.277% (inactive).

With `CN1CCn2cnc(C(=O)NCC(=O)OC(C)(C)C)c2C1=O`, the activity change was 8.04% (inactive).

As for `O=S(=O)(Nc1ccccc1Br)c1cccs1`, the activity change was 8.03% (inactive). As to `COc1cc(NC(=O)c2cncc(-c3ccc(C#N)cc3)c2)cc(C(=O)Nc2cccc(C(F)(F)F)c2)c1`, the activity change was -82.3% (active). Then `Cc1cc(C)n(S(=O)(=O)c2cccc([N+](=O)[O-])c2)n1`, with 8.67% (inactive); and `N#Cc1ccc(OCC(=O)Nc2nc(-c3ccccn3)cs2)cc1`, with 6.83% (inactive). Regarding `CC(OC(=O)c1ccc(NC(=O)CC#N)cc1)C(=O)Nc1ccc(S(=O)(=O)N2CCCC2)cc1` (configuration not stated), the activity change was 8.99% (inactive). Next, `Cn1cc(CN2CCC(C(O)CCc3ccccc3)CC2)c(-c2ccccc2F)n1` (configuration not stated): -8.61% (inactive); `COc1ccccc1OCCNC(=O)c1cc([N+](=O)[O-])cc([N+](=O)[O-])c1`: -8.81% (inactive). With `Cc1ccc2c(CN3CCN(S(=O)(=O)c4ccccc4C(F)(F)F)CC3)cc(=O)oc2c1`, the activity change is -74.7% (active). For the compound `CC(C)c1cc(C(=O)NC2CCCCCC2)c2ccccc2n1`, the activity change is 2.17% (inactive). On to `C/C=C(\C)C(=O)NCCN1C2=NC[C@H](Cc3ccc(O)cc3)N2C[C@@H]1Cc1ccc(OC)cc1`, for which the activity change was -104% (active). Then `CCOC(=O)CSc1nc(N2CCOCC2)c2c(c1C#N)CC(C(C)C)OC2` (configuration not stated), with 9.26% (inactive). Next, `CCc1ccccc1OCC(=O)Nc1nnc(C2CC2)s1`: -8.55% (inactive); `CCOc1ccc(N(C)Cc2cc(=O)oc3ccc(OC)cc23)cc1`: -0.899% (inactive). `CCOc1ccc(-c2nc(N)ncc2-c2ccccc2OC)c(O)c1`: the activity change is -18.2% (inactive). As for `CCOC(=O)c1c(NC(=O)COC(=O)c2ccc(S(=O)(=O)C(F)F)cc2)sc(C(=O)N(C)C)c1C`, the activity change is -12.2% (inactive). On to `COc1ccc(C(CNC(=O)c2ccc(OCc3cscn3)cc2)N2CCCC2)cc1` (configuration not stated), for which the activity change is -4.07% (inactive). For the compound `CCN(CC)CCN(C(=O)c1ccc2c(c1)CCCC2)c1nc2c(OC)cccc2s1`, the activity change was -48.3% (inactive). With `COc1ccccc1C(CNC(=O)c1cccc(S(=O)(=O)Nc2ccc(F)cc2)c1)N(C)C` (configuration not stated), the activity change was 0.933% (inactive).

Turning to `CCNC(=O)COc1cc(C)c(Br)c(C)c1`, the activity change is -198% (active). For the compound `COc1cc(-c2noc(C3CCCN(S(=O)(=O)c4cccc(Cl)c4)C3)n2)cc(OC)c1OC` (configuration not stated), the activity change is -93.6% (active). As to `COc1ccc(F)c(-c2nc(CN3CCC(c4ccccc4)CC3)c(C)o2)c1`, the activity change is -31.2% (inactive). For the compound `COc1ccc(CN2CCNC(=O)C2CC(=O)NCc2cn[nH]c2-c2ccccc2)c(F)c1` (configuration not stated), the activity change is -3.5% (inactive). On to `NC1=NC[C@@H](Cc2ccc(O)cc2)N1CC1CCCCC1`, for which the activity change is 19% (inactive). `O=C(NCCc1ccccc1)/C(=C\c1ccc([N+](=O)[O-])cc1)NC(=O)c1ccccc1`: the activity change was -33.9% (inactive). With `CC(C)C1CCN(C(=O)C2CCC(=O)N(C3CCCCCC3)C2)CC1` (configuration not stated), the activity change is -5.43% (inactive). With `O=C(Nc1ccc2c(c1)[C@@H]1C[C@@H](CC(=O)N3CCCCC3)O[C@@H](CO)[C@@H]1O2)NC1CCCCC1`, the activity change is 7.85% (inactive). Then `CCCCCCN1C[C@H](O)[C@@H](n2cc(C3CC3)nn2)C[C@@H]1c1ccc(Cl)cc1`, with -39.7% (inactive); and `O=C(c1ccc(F)cc1)C1CCN(Cc2cn[nH]c2-c2ccccc2)CC1`, with -104% (active). As for `O=C1C=C(c2cccc(Cl)c2)C[C@@H](c2ccc(F)cc2)C1`, the activity change is 2.02% (inactive). For `CCc1cc(-c2nnn(CCC3COCCO3)c2CC)ccc1-c1cn(Cc2ccc3ccccc3c2)nn1` (configuration not stated), the activity change is 0.058% (inactive).

As for `CC1CCC2(CC1)NC(=O)N(CC(=O)NCc1ccco1)C2=O` (configuration not stated), the activity change was 15.5% (inactive). `COc1ccc(CN2C(=O)C(CC(=O)NCc3cccc4ccccc34)CC(C(=O)N3CCOCC3)=C2C)cc1` (configuration not stated): the activity change is 6.14% (inactive). Then `COc1ccc([C@H]2N[C@]3(CCCN(Cc4ccco4)C3=O)[C@H]3C(=O)N(C)C(=O)[C@@H]23)cc1`, with -5.99% (inactive); and `CCCNC(=O)c1ccc(N2CCC3(CC2)CC(c2cccc(Br)c2)=NO3)c(NC(=O)c2ccco2)c1`, with -83.4% (active); and `OCCC1CN(Cc2ccc(Oc3ncccn3)cc2)CCN1CCc1ccccc1` (configuration not stated), with -3.13% (inactive).
